According to PubChem BioAssay (NCI):
About 79,000 compounds went through this panel and 15% of them were active in at least one assay; those are over-represented in the sample as a whole. Calls of active or inactive are those of the source. Cut-off read from the data, not from the text of the source: active = growth inhibition above about 70%; inactive = the rest.

Columns and labels:
[1] = NCI Yeast Anticancer Drug Screen. Data for the wt2 strain (AID 169);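 note: 0% = growth of vehicle-treated yeast cultures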; conditions: S. cerevisiae wt2 strain growth inhibition, active compounds read high
Summary of the method: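 Read-out: growth inhibition versus vehicle-treated control cultures after compound exposure of the yeast strain.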

[2] = NCI Yeast Anticancer Drug Screen. Data for the mlh1 strain (AID 171);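 note: 0% = growth of vehicle-treated control cultures of the same strain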; conditions: S. cerevisiae mlh1 strain growth inhibition, active compounds read high
Summary of the method: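 Read-out: growth inhibition versus vehicle controls. Strain: engineered yeast with a defined DNA repair or cell cycle defect, compound-treated.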

[3] = NCI Yeast Anticancer Drug Screen. Data for the sgs1 strain (AID 173);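 note: 0% = growth of vehicle-only control cultures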; conditions: S. cerevisiae sgs1 mutant, active compounds read high
Summary of the method: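 Read-out: yeast growth inhibition relative to vehicle controls, following compound exposure of a strain with a defined DNA repair/cell cycle alteration.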

[4] = NCI Yeast Anticancer Drug Screen. Data for the mlh1 rad18 strain (AID 175); conditions: S. cerevisiae mlh1 rad18 strain growth inhibition, active compounds read high
Summary of the method: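 Yeast w/ defined DNA-repair lesions; compound exposure; growth vs vehicle controls → % inhibition.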

[5] = NCI Yeast Anticancer Drug Screen. Data for the rad18 strain (AID 177); conditions: S. cerevisiae rad18 mutant growth inhibition, active compounds read high
Summary of the method: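 Readout: growth inhibition vs vehicle controls. Cells: genetically altered yeast strain, DNA repair defect.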

[6] = NCI Yeast Anticancer Drug Screen. Data for the rad52 strain (AID 147);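 note: 0% = growth of vehicle-treated control cultures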; conditions: S. cerevisiae rad52 mutant growth inhibition, active compounds read high
Summary of the method: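 Read-out: growth inhibition versus vehicle-treated controls. Cells were a DNA repair-deficient yeast strain treated with compounds.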

[7] = NCI Yeast Anticancer Drug Screen. Data for the wt1 strain (AID 149);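 note: 0% = growth of vehicle-treated wt1 cultures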; conditions: S. cerevisiae wt1 strain (SPY 50644) growth inhibition, active compounds read high
Summary of the method: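 Measured: growth of wt1 yeast under compound versus vehicle treatment, reported as inhibition.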

[8] = NCI Yeast Anticancer Drug Screen. Data for the rad50EPP+ strain (AID 151);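 note: 0% = growth of vehicle-treated control cultures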; conditions: S. cerevisiae rad50 mutant strain, active compounds read high
Summary of the method: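 Growth inhibition read against vehicle controls in rad50EPP+ yeast, a strain altered in DNA damage repair, after compound exposure.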

[9] = NCI Yeast Anticancer Drug Screen. Data for the mgt1 strain (AID 153); conditions: S. cerevisiae mgt1 mutant growth inhibition, active compounds read high
Summary of the method: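 mgt1 yeast grown with test compound; read-out is growth inhibition versus vehicle-treated cultures.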

[10] = NCI Yeast Anticancer Drug Screen. Data for the rad50 strain (AID 155);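 note: 0% = growth of vehicle-only cultures of the same strain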; conditions: S. cerevisiae rad50 strain growth inhibition, active compounds read high
Summary of the method: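 Growth of the mutant yeast was measured after compound exposure and referenced to vehicle-treated cultures.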

[11] = NCI Yeast Anticancer Drug Screen. Data for the mec2-1 strain (AID 157); conditions: S. cerevisiae mec2-1 strain, active compounds read high
Summary of the method: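 Yeast mec2-1 mutant treated with compound. Readout: growth inhibition vs vehicle controls.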

[12] = NCI Yeast Anticancer Drug Screen. Data for the rad14 strain (AID 159);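 note: 0% = growth of vehicle-treated control cultures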; conditions: S. cerevisiae rad14 strain growth inhibition, active compounds read high
Summary of the method: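 Here, inhibition of yeast growth was measured after compound exposure, using a strain with a genetic defect in DNA damage repair and vehicle-treated cultures as the reference.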

[13] = NCI Yeast Anticancer Drug Screen. Data for the sgs1 mgt1 strain (AID 161);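 note: 0% = growth of cultures given vehicle only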; conditions: S. cerevisiae sgs1 mgt1 strain, active compounds read high
Summary of the method: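 Read-out: growth inhibition vs vehicle controls. Cells: mutant yeast strain deficient in DNA damage repair.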

[14] = NCI Yeast Anticancer Drug Screen. Data for the CLN2oe strain (AID 163);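 note: 0% = growth of vehicle-only control cultures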; conditions: S. cerevisiae CLN2oe strain, active compounds read high
Summary of the method: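 Read-out: yeast growth inhibition, expressed relative to vehicle-only controls. The strain bears an engineered cell-cycle alteration.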

[15] = NCI Yeast Anticancer Drug Screen. Data for the cln2 rad14 strain (AID 165);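 note: 0% = growth equal to vehicle treated cultures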; conditions: S. cerevisiae cln2 rad14 strain, active compounds read high
Summary of the method: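 cln2 rad14 yeast strain; compound exposure; growth inhibition read vs vehicle controls.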

[16] = NCI Yeast Anticancer Drug Screen. Data for the bub3 strain (AID 167); conditions: S. cerevisiae bub3 mutant strain, active compounds read high
Summary of the method: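 Whole-cell yeast assay. The mutant strain was incubated with compounds, and growth inhibition was determined by comparison with vehicle-treated cells.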

[17] = at 5.0 µM (retest, dose inferred, filed as 0.5)
[18] = at 50.0 µM (retest, dose inferred, filed as 5.0)

Measured: growth inhibition

O=C(O)C(=Cc1ccc(-c2ccccc2)cc1)C(=O)O
inactive: [1]; at 1.2 µM 0% | [1]; at 3.7 µM 3% | [1]; at 11.0 µM 17% | [1]; at 33.0 µM 61% | [2]; at 1.2 µM 3% | [2]; at 3.7 µM 5% | [2]; at 11.0 µM 23% | [2]; at 33.0 µM 69% | [3]; at 1.2 µM 3% | [3]; at 3.7 µM 7% | [3]; at 11.0 µM 26% | [4]; [17] -2% | [4]; [18] 19% | [5]; at 1.2 µM 3% | [5]; at 3.7 µM 7% | [5]; at 11.0 µM 20%
active: [1]; at 100.0 µM 89% | [2]; at 100.0 µM 94% | [3]; at 33.0 µM 72% | [3]; at 100.0 µM 92% | [4]; at 50.0 µM 70.9% | [5]; at 33.0 µM 70% | [5]; at 100.0 µM 91%

COC1/C=C\C=C(/C)C(=O)NC2=CC(=O)C(=O)C(=C2O)CC(C)CC(OC)C(O)C(C)/C=C(\C)C1OC(N)=O (centres undefined)
inactive: [6]; at 1.2 µM 24% | [6]; at 3.7 µM 32% | [7]; at 1.2 µM 10% | [7]; at 3.7 µM -17% | [8]; at 1.2 µM 15% | [8]; at 3.7 µM 2% | [8]; at 11.0 µM 3% | [8]; at 33.0 µM 7% | [8]; at 100.0 µM 46% | [9]; at 1.2 µM -10% | [9]; at 3.7 µM 28% | [10]; at 1.2 µM 17% | [10]; at 3.7 µM 40% | [10]; [17] -17% | [11]; at 1.2 µM -12% | [11]; at 3.7 µM 50% | [11]; [17] 56% | [12]; at 1.2 µM -13% | [12]; at 3.7 µM -10% | [13]; [17] 13% | [14]; at 1.2 µM -32% | [14]; at 3.7 µM 34% | [15]; [17] 45% | [16]; at 1.2 µM -6% | [16]; at 3.7 µM 51% | [16]; [17] 67% | [1]; at 1.2 µM 6% | [1]; at 3.7 µM 7% | [2]; at 1.2 µM -5% | [2]; at 3.7 µM 11% | [3]; at 1.2 µM 28% | [3]; at 3.7 µM 36% | [4]; [17] 33% | [5]; at 1.2 µM 12% | [5]; at 3.7 µM 3%
active: [6]; at 11.0 µM 94% | [6]; at 33.0 µM 98% | [6]; at 100.0 µM 97% | [7]; at 11.0 µM 86% | [7]; at 33.0 µM 95% | [7]; at 100.0 µM 94% | [9]; at 11.0 µM 90% | [9]; at 33.0 µM 96% | [9]; at 100.0 µM 95% | [10]; at 11.0 µM 94% | [10]; at 33.0 µM 96% | [10]; [18] 94% | [10]; at 50.0 µM 87.5% | [10]; at 100.0 µM 95% | [11]; at 11.0 µM 94% | [11]; at 33.0 µM 96% | [11]; [18] 97% | [11]; at 50.0 µM 89.8% | [11]; at 100.0 µM 95% | [12]; at 11.0 µM 91% | [12]; at 33.0 µM 95% | [12]; at 100.0 µM 95% | [13]; [18] 95% | [13]; at 50.0 µM 89.8% | [14]; at 11.0 µM 94% | [14]; at 33.0 µM 95% | [14]; at 100.0 µM 94% | [15]; [18] 96% | [15]; at 50.0 µM 77.8% | [16]; at 11.0 µM 93% | [16]; at 33.0 µM 96% | [16]; [18] 97% | [16]; at 50.0 µM 86.2% | [16]; at 100.0 µM 95% | [1]; at 11.0 µM 89% | [1]; at 33.0 µM 96% | [1]; at 100.0 µM 96% | [2]; at 11.0 µM 89% | [2]; at 33.0 µM 94% | [2]; at 100.0 µM 94% | [3]; at 11.0 µM 91% | [3]; at 33.0 µM 96% | [3]; at 100.0 µM 95% | [4]; [18] 92% | [4]; at 50.0 µM 83.2% | [5]; at 11.0 µM 91% | [5]; at 33.0 µM 96% | [5]; at 100.0 µM 95%

O=C(CN(c1ccccc1)c1ccccc1)n1nnc2ccccc21
inactive: [6]; at 1.2 µM 18% | [6]; at 3.7 µM 20% | [6]; at 11.0 µM 14% | [6]; at 33.0 µM 39% | [7]; at 1.2 µM 10% | [7]; at 3.7 µM -11% | [7]; at 11.0 µM -19% | [7]; at 33.0 µM 0% | [8]; at 1.2 µM 15% | [8]; at 3.7 µM 7% | [8]; at 11.0 µM 15% | [8]; at 33.0 µM 42% | [9]; at 1.2 µM 6% | [9]; at 3.7 µM -20% | [9]; at 11.0 µM -10% | [9]; at 33.0 µM 9% | [10]; at 1.2 µM -9% | [10]; at 3.7 µM -7% | [10]; [17] -1% | [10]; at 11.0 µM 14% | [10]; at 33.0 µM 28% | [11]; at 1.2 µM -9% | [11]; at 3.7 µM 0% | [11]; [17] -6% | [11]; at 11.0 µM 13% | [11]; at 33.0 µM 23% | [11]; [18] 23% | [12]; at 1.2 µM -19% | [12]; at 3.7 µM -18% | [12]; at 11.0 µM -18% | [12]; at 33.0 µM 2% | [13]; [17] -15% | [13]; [18] 36% | [13]; at 50.0 µM 47.7% | [14]; at 1.2 µM 8% | [14]; at 3.7 µM -9% | [14]; at 11.0 µM -9% | [14]; at 33.0 µM 4% | [14]; at 100.0 µM 69% | [15]; [17] -2% | [15]; [18] -29% | [15]; at 50.0 µM 52.2% | [16]; at 1.2 µM -21% | [16]; at 3.7 µM -19% | [16]; [17] -42% | [16]; at 11.0 µM -35% | [16]; at 33.0 µM -19% | [1]; at 1.2 µM -7% | [1]; at 3.7 µM 8% | [1]; at 11.0 µM -6% | [1]; at 33.0 µM 6% | [2]; at 1.2 µM 9% | [2]; at 3.7 µM 6% | [2]; at 11.0 µM 13% | [2]; at 33.0 µM 36% | [3]; at 1.2 µM 19% | [3]; at 3.7 µM 16% | [3]; at 11.0 µM 14% | [3]; at 33.0 µM 32% | [4]; [17] -21% | [5]; at 1.2 µM 6% | [5]; at 3.7 µM 14% | [5]; at 11.0 µM 6% | [5]; at 33.0 µM 30%
active: [6]; at 100.0 µM 85% | [7]; at 100.0 µM 82% | [8]; at 100.0 µM 71% | [9]; at 100.0 µM 88% | [10]; [18] 76% | [10]; at 50.0 µM 74.5% | [10]; at 100.0 µM 84% | [11]; at 50.0 µM 78.6% | [11]; at 100.0 µM 85% | [12]; at 100.0 µM 85% | [16]; [18] 84% | [16]; at 50.0 µM 74.4% | [16]; at 100.0 µM 76% | [1]; at 100.0 µM 80% | [2]; at 100.0 µM 86% | [3]; at 100.0 µM 90% | [4]; [18] 87% | [4]; at 50.0 µM 70.2% | [5]; at 100.0 µM 90%
